Data published in PubChem BioAssay (Tox21).
Calls of active or inactive are those of the source. Calls follow the shape of the dose curve; as a rule, active = well fitted curve in the direction sought with a large enough effect in the repeat runs; inconclusive = weak or mixed curves; inactive = flat fitted curve, though single readings scatter.

Experiment: qHTS assay to test for compound auto fluorescence at 535 nm (green) in HepG2 cell free culture (AID 720686)
Details: Cell-free medium, green autofluorescence 485/535 nm; series mostly up to 91.3 µM; fluorescence, % of fluorescein control: at the top concentration
% is scaled to controls: 0 for no effect and ±100 for the full control effect; tags tell the direction and shape of the fitted curve or compound fluorescence and quenching.

Compound	fluorescence, % of fluorescein control	outcome
CN1CCCC(CC2c3ccccc3Sc3ccccc32)C1 (configuration not stated)	-0.006% [at 18.6 µM] (inactive)	
CC(C)c1nc(CN(C)C(=O)N[C@H](C(=O)N[C@@H](Cc2ccccc2)C[C@H](O)[C@H](Cc2ccccc2)NC(=O)OCc2cncs2)C(C)C)cs1		inactive
CC(C)(c1ccccc1)c1ccccc1	0.0513% (inactive)	
CN1CCCC(n2nc(Cc3ccc(Cl)cc3)c3ccccc3c2=O)CC1 (configuration not stated)	0.105% [at 46 µM] (inactive)	
O=C(O)CCCCCCCCCCCBr	-0.0236% (inactive)	
Cc1ccccc1N=C(N)Nc1ccccc1C	0.0393% (inactive)	
CCOc1ccccc1O[C@H](c1ccccc1)[C@H]1CNCCO1	-0.0037% [at 46 µM] (inactive)	
C=C/C(C)=C/C/C=C(\C)CCC=C(C)C	0.0324% (inactive)	
CCOC(=O)C1=C(C)NC(C)=C(C(=O)OC)C1c1cccc(Cl)c1Cl (configuration not stated)	0.194% [at 46 µM] (inactive)	
Oc1cc2c(cc1O)[C@H]1c3ccc(O)c(O)c3OC[C@@]1(O)C2	0.16% [at 95.7 µM] (inactive)	
CN(C)CCC=C1c2ccccc2C=Cc2ccccc21	-0.0497% [at 46 µM] (inactive)	
CC(=O)c1ccc([N+](=O)[O-])cc1	-0.041% (inactive)	
CCCCCCCCCCCCCCN(CCO)CCO	-0.0227% (inactive)	
COc1cc(C(=O)NC2CCN(C)CC2)ccc1Nc1ncc2c(n1)N(C1CCCC1)CC(F)(F)C(=O)N2C	0.008% (inactive)	
COc1ccccc1NC(=O)c1cc2ccccc2cc1O	0.445% (inactive)	
O=C(Nc1cccc2c(=O)cc(-c3nn[nH]n3)oc12)c1ccc(OCCCCc2ccccc2)cc1	0.0444% [at 46 µM] (inactive)	
O=C(O)c1cccc(-c2noc(-c3ccccc3F)n2)c1	-0.0011% [at 46 µM] (inactive)	
Oc1c(I)cc(I)c2cccnc12	0.0955% [at 46 µM] (inactive)	
CCCCC(CC)CN (configuration not stated)	0.114% [at 95.7 µM] (inactive)	
C[C@@H]1CC(=O)NN=C1c1ccc(NN=C(C#N)C#N)cc1	-0.0703% [at 46 µM] (inactive)	
NNC(=O)CP(=O)(c1ccccc1)c1ccccc1	0.0014% [at 46 µM] (inactive)	
CN(C)CCN1C(=O)c2ccccc2N(C)c2ccccc21	-0.0679% [at 46 µM] (inactive)	
C[C@]1(Cn2ccnn2)[C@H](C(=O)O)N2C(=O)C[C@H]2S1(=O)=O	0.0852% [at 46 µM] (inactive)	
c1ccc(C[n+]2cccc3ccccc32)cc1	0.0891% (inactive)	
CC1CC(OC(=O)C(O)c2ccccc2)CC(C)(C)N1C (configuration not stated)		inactive
CN1C(=O)OC(C)(C)C1=O		inactive

Experiment: qHTS assay to test for compound auto fluorescence at 460 nm (blue) in HepG2 cells (AID 720687); also: potency is read from the fitted curve at half-maximal effect
Details: autofluorescence 405/460 nm, 1 h; series mostly up to 91.3 µM; fluorescence, % of fluorescent control: at the top concentration
Summary of the method: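 Cells (2,000/well in MEM with 10% FBS) attached overnight at 37 C, then were exposed to compound or DMSO for 1 hr at 37 C, 5% CO2. Fluorescence read at Ex/Em 405/460 nm, expressed as triamterene-equivalent signal.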

Compound	fluorescence, % of fluorescent control	Potency
C=C1CCC2CC1C2(C)C (configuration not stated)	-0.0105% (inactive)	
CN1CCCC(CC2c3ccccc3Sc3ccccc32)C1 (configuration not stated)	0.049% [at 18.6 µM] (inactive)	
CC(C)c1nc(CN(C)C(=O)N[C@H](C(=O)N[C@@H](Cc2ccccc2)C[C@H](O)[C@H](Cc2ccccc2)NC(=O)OCc2cncs2)C(C)C)cs1		inactive
CC(C)(c1ccccc1)c1ccccc1	0.162% (inactive)	
CN1CCCC(n2nc(Cc3ccc(Cl)cc3)c3ccccc3c2=O)CC1 (configuration not stated)	0.18% [at 46 µM] (inactive)	
O=C(O)CCCCCCCCCCCBr	-0.0054% (inactive)	
CCCCN1CCCC1C(=O)Nc1c(C)cc(C)cc1C (configuration not stated)	-0.0372% [at 46 µM] (inactive)	
Cc1ccccc1N=C(N)Nc1ccccc1C	-0.0068% (inactive)	
CCOc1ccccc1O[C@H](c1ccccc1)[C@H]1CNCCO1	-0.0227% [at 46 µM] (inactive)	
C=C/C(C)=C/C/C=C(\C)CCC=C(C)C	0.0014% (inactive)	
Oc1cc2c(cc1O)[C@H]1c3ccc(O)c(O)c3OC[C@@]1(O)C2	-0.0485% [at 95.7 µM] (inactive)	
CN(C)CCC=C1c2ccccc2C=Cc2ccccc21	-0.0488% [at 46 µM] (inactive)	
CN(C(=O)CN(CCO)CC(=O)N(C)C(C)(C)Cc1ccccc1)C(C)(C)Cc1ccccc1	0.0182% [at 18.6 µM] (inactive)	
CC(=O)c1ccc([N+](=O)[O-])cc1	-0.154% (inactive)	
CCCCCCCCCCCCCCN(CCO)CCO	0.0668% (inactive)	
COc1cc(C(=O)NC2CCN(C)CC2)ccc1Nc1ncc2c(n1)N(C1CCCC1)CC(F)(F)C(=O)N2C	0.103% (inactive)	
CC1=C(Br)C(=O)C(Br)=C/C1=C(/c1ccccc1S(=O)(=O)O)c1cc(Br)c(O)c(Br)c1C	-0.7% (inactive)	
COc1ccccc1NC(=O)c1cc2ccccc2cc1O		39.8 µM [fluorescent] (active)
O=C(Nc1cccc2c(=O)cc(-c3nn[nH]n3)oc12)c1ccc(OCCCCc2ccccc2)cc1	-0.105% [at 46 µM] (inactive)	
O=C(O)c1cccc(-c2noc(-c3ccccc3F)n2)c1	0.0878% [at 46 µM] (inactive)	
O=C1c2ccccc2C(=O)N1CCc1noc(-c2ccc(CN3CCCCCC3)s2)n1	-0.0181% (inactive)	
Oc1c(I)cc(I)c2cccnc12	-0.135% [at 46 µM] (inactive)	
CCCCC(CC)CN (configuration not stated)	0.0598% [at 95.7 µM] (inactive)	
OCCN1CCN(CCCN2c3ccccc3Sc3ccc(Cl)cc32)CC1	0.0774% [at 18.6 µM] (inactive)	
Cc1cc(=O)c2c(O)c3c(O)cc(=O)c4c3c3c(cc(O)c1c23)C(C)(C)C=4O	0.0583% [at 46 µM] (inactive)	
C[C@@H]1CC(=O)NN=C1c1ccc(NN=C(C#N)C#N)cc1	0.107% [at 46 µM] (inactive)	
